Eight compounds from PubChem BioAssay (Tox21) can be followed below.

Unmarked numbers belong to inactive results. Records with an inconclusive call do not appear. The source made the active and inactive calls. Unless noted, calls come from the whole dose curve; as a rule, active = well fitted curve in the direction sought with a large enough effect in the repeat runs; inconclusive = weak or mixed curves; inactive = no such curve, though single readings can be large; an effect the other way counts as inactive or inconclusive.

The nature of test [1]: qHTS RealTime-Glo MT Cell Viability Assay in HEK293 cells - 0 hour (AID 1224880). Note: nearly all actives have a fitted effect of over 45% in size. Note: potency is the fitted concentration of half-maximal effect. An outline of the steps:
(§1)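 Tox21 screen in HEK293 using RealTime-Glo MT chemistry, with cells and reagent co-dispensed. Luminescence proportional to viable cell number was captured at intervals during 40 h compound exposure at 37 C.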
(Quantitative high-throughput screening tests each substance at several concentrations.)

A short description of test [2]: A CellTox Green Cytotoxicity Assay to monitor cytotoxicity in HEK293 cells - 32 hour (AID 1224881). Note: nearly all actives have a fitted effect of over 40% in size. An outline of the steps:
(§2)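 Seeding of HEK293 cells together with cytotoxicity dye preceded a 5 h incubation at 37 C/5% CO2. Test compounds in DMSO were then added and fluorescence monitored across 40 h.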

Test [3] is described as follows: A CellTox Green Cytotoxicity Assay to monitor cytotoxicity in HepG2 cells - 0 hour (AID 1224882). Note: nearly all actives have a fitted effect of over 35% in size. An outline of the steps:
(§3)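 Nonlytic assay: viable cells exclude the dye, so fluorescence scales with cell death. HepG2 at 600 cells/well, compounds added after 5 h, signal read across 40 h.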

Test [4] is described as follows: A CellTox Green Cytotoxicity Assay to monitor cytotoxicity in HepG2 cells - 32 hour (AID 1224883). Note: nearly all actives have a fitted effect of over 50% in size. An outline of the steps:
as §3

A short description of test [5]: A CellTox Green Cytotoxicity Assay to monitor cytotoxicity in HEK293 cells - 8 hour (AID 1224884). Note: nearly all actives have a fitted effect of over 35% in size. The gist of the method:
as §2

Test [6] can be described thus: qHTS RealTime-Glo MT Cell Viability Assay in HepG2 cells - 16 hour (AID 1224885). Note: nearly all actives have a fitted effect of over 50% in size. The gist of the method: (§4)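 Cell number in HepG2 cultures estimated from NanoLuc luminescence generated by metabolic reduction of a prosubstrate by living cells. The homogeneous, nonlytic format allowed repeated reads at 0, 8, 16, 24, 32 and 40 h of compound exposure.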
A short description of test [7]: qHTS RealTime-Glo MT Cell Viability Assay in HEK293 cells - 24 hour (AID 1224886). Note: top concentration of the series differs between compounds; nearly all actives have a fitted effect of over 50% in size. The gist of the method:
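Homogeneous bioluminescent viability format in HEK293 cells (600 cells/well). Following 5 h at 37 C/5% CO2, 23 nL compound was pintooled; the signal was measured repeatedly during 40 h incubation.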

Test [8] in a line: qHTS RealTime-Glo MT Cell Viability Assay in HEK293 cells - 8 hour (AID 1224887). Note: top concentration of the series differs between compounds; nearly all actives have a fitted effect of over 50% in size. An outline of the steps:
as §1

Test [9] can be described thus: A CellTox Green Cytotoxicity Assay to monitor cytotoxicity in HEK293 cells - 16 hour (AID 1224888). Note: nearly all actives have a fitted effect of over 35% in size. An outline of the steps:
as §2

Test [10] in a line: qHTS RealTime-Glo MT Cell Viability Assay in HepG2 cells - 0 hour (AID 1224889). Note: nearly all actives have a fitted effect of over 50% in size. Note: potency is the fitted concentration of half-maximal effect. An outline of the steps: as §4
A short description of test [11]: A CellTox Green Cytotoxicity Assay to monitor cytotoxicity in HepG2 cells - 8 hour (AID 1224890). Note: nearly all actives have a fitted effect of over 45% in size. An outline of the steps: as §3
A short description of test [12]: qHTS assay to identify small molecule antagonists of the estrogen receptor alpha (ER-alpha) signaling pathway using the BG1 cell line in the presence of 0.1 nM 17-beta-estradiol - cell viability counter screen (AID 1259241). Note: nearly all actives have a fitted effect of over 40% in size. An outline of the steps:
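VM7Luc4E2 cells (endogenous full-length ER-alpha, 4xERE-luciferase), cultured 5 days in charcoal-stripped serum, exposed to compounds with 0.1 nM 17beta-estradiol (final) for 22 hr at 37C. Viability read in same wells as live-cell protease fluorescence after 30 min.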

Test [13] can be described thus: qHTS assay to identify small molecule antagonists of the androgen receptor (AR) signaling pathway using the MDA cell line in the presence of 0.5 nM R1881 - cell viability counter screen (AID 1259242). Note: nearly all actives have a fitted effect of over 45% in size. An outline of the steps:
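R1881 at 0.5 nM final stimulated MDA-kb2 cells during 16 hr compound treatment at 37C. Cytotoxicity read: CellTiter-Fluor fluorescence after 30 min.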

Test [14] addresses Estrogen receptor (Homo sapiens) (UniProt P03372). The test can be described thus: qHTS assay to identify small molecule antagonists of the estrogen receptor alpha (ER-alpha) signaling pathway using the BG1 cell line in the presence of 0.1 nM 17-beta-estradiol (AID 1259244). Note: nearly all actives have a fitted effect of over 50% in size. An outline of the steps: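 VM7Luc4E2; 4xERE-luciferase; 0.1 nM E2 final; 22 h co-incubation, 37C; ONE-Glo luminescence after 30 min at room temperature.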

The nature of test [15]: qHTS assay to identify small molecule HDAC inhibitors (AID 1259364).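 Note: wild-type HCT-116 cells with endogenous class I/II HDAC activity; top concentration of the series differs between compounds; nearly all actives have a fitted effect of over 45% in size.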 The gist of the method:
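Relative class I and II HDAC activity is taken from the luminogenic signal in HCT-116 cells, with compound exposure 2 hr and reagent development 30 min at room temperature.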

The nature of test [16]: qHTS assay to identify small molecule HDAC inhibitors - cell viability counter screen (AID 1259365). An outline of the steps: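 Wild-type HCT-116 cells, 1,500/well, cultured overnight, then compound-treated 2 h at 37 C. Viability measured as ATP luminescence with CellTiter-Glo after 30 min at room temperature.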
The nature of test [17]: qHTS assay to identify small molecule agonists of the sonic hedgehog signaling (Shh) pathway - cell viability counter screen (AID 1259366). Note: nearly all actives have a fitted effect of over 50% in size. An outline of the steps: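 NIH/3T3-derived Gli1-Luc reporter cells, 2,000 per well, received compound after 4 h and were treated about 23 h at 37C. Viability measured in the same wells by CellTiter-Fluor fluorescence after 1 h.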
In test [18] the target is Androgen receptor (Homo sapiens) (UniProt P10275). The test can be described thus: qHTS assay to identify small molecule antagonists of the androgen receptor (AR) signaling pathway using the MDA cell line in the presence of 0.5 nM R1881 (AID 1259243). Note: nearly all actives have a fitted effect of over 50% in size. The gist of the method:
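We exposed MDA-kb2 cells to compounds under 0.5 nM R1881 stimulation for 16 hr at 37C and quantified MMTV-driven luciferase by luminescence.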

The nature of test [19]: qHTS assay to identify small molecule antagonists of the sonic hedgehog signaling (Shh) pathway - cell viability counter screen (AID 1259367). Note: nearly all actives have a fitted effect of over 55% in size. The gist of the method:
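Seed 3T3 Gli1-Luc cells at 2,000 per well; incubate 4 hr; add compound in DMSO, then conditioned medium; incubate at 37C with 5% CO2; add CellTiter-Fluor after 23 hr; read fluorescence 1 hr later.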

The nature of test [20]: qHTS assay to identify small molecule phospholipidosis (PLD) inducers (AID 1259344; active = well fitted curve in the direction sought with a large enough effect; an effect the other way counts as inactive or inconclusive). An outline of the steps: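 Quantitative HTS in HepG2: compound plus LipidTOX Red dye for 24 h, paraformaldehyde fixation with Hoechst 33342, widefield high-content imaging; amiodarone as positive and DMSO as negative control.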

Chain of Androgen receptor (Homo sapiens) (P10275 whole entry, looked up): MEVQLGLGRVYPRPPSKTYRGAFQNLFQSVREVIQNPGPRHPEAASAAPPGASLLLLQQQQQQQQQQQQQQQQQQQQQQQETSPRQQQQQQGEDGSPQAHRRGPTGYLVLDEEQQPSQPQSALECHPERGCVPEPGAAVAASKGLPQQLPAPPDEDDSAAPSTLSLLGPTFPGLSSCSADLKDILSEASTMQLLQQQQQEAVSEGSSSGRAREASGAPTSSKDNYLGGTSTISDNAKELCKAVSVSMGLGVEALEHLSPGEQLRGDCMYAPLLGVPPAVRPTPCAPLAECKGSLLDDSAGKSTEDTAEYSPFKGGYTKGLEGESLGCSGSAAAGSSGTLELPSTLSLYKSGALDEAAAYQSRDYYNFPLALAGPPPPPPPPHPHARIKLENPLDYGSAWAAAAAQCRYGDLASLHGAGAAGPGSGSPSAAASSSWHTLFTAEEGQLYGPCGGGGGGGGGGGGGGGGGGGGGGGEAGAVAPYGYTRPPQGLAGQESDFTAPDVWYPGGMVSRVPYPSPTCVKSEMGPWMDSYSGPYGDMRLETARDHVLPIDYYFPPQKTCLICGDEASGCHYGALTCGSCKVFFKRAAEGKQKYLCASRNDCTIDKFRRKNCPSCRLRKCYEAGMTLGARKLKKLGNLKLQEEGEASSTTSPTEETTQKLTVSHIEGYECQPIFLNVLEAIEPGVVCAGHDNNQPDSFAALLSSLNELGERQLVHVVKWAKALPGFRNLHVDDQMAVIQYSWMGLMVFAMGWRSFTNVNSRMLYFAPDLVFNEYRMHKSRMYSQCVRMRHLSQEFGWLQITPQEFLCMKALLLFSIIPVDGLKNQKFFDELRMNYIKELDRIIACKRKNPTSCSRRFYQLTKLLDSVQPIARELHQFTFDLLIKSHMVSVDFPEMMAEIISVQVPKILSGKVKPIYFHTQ
Chain of Estrogen receptor (Homo sapiens) (P03372 whole entry, looked up): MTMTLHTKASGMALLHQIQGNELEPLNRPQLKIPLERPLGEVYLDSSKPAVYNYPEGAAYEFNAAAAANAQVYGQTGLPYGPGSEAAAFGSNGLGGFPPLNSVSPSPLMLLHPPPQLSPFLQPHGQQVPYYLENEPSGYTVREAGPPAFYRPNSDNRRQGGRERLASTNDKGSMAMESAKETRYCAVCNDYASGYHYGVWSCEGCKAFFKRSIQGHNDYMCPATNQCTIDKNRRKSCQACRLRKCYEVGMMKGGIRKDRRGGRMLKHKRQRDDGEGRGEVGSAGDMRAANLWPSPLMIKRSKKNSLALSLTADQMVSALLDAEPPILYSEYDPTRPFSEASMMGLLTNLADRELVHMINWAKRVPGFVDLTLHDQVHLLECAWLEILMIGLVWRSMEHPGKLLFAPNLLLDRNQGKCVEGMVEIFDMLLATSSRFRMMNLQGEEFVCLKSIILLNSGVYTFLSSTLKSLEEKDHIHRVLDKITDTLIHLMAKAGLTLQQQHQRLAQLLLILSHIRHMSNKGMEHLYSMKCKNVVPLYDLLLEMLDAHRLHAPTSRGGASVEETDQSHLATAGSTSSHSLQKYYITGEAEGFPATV

In the case of `CCCCOC(=O)CC#N`, the Potency entry in [1], in [2], in test [3], in test [4], in [5] and in test [7] was “inactive” in each case. In addition, the Potency entry in test [8], in [9], in test [10], in test [11], in test [12] and in test [13] was “inactive” in each case. The Potency entry in test [14], in test [15] and in test [17] was “inactive” throughout. The call in [6] and in test [16] was inactive.

Take `O=C(Cl)c1cc(Cl)cc(Cl)c1`: the Potency entry in [1], in test [2], in [3], in [4], in test [5] and in test [7] was “inactive” each time. Besides, the Potency result in [8], in test [9], in test [10], in test [11], in [12] and in test [13] was “inactive” throughout. Also, the Potency result in [14], in test [15] and in test [17] was “inactive” each time. The compound was called inactive in test [6] and in test [16].

Turning to `CCN(CC)CC(=O)OCC(=O)[C@@]1(O)CC[C@H]2[C@@H]3CCC4=CC(=O)CC[C@]4(C)[C@H]3[C@@H](O)C[C@@]21C`, the Potency was 1.9 µM (active) in [1] and 1.07 µM (active) in test [10]. The Potency entry in test [2], in test [3], in test [4], in [5], in test [7] and in test [8] was “inactive” in each case. For the same compound, the Potency result in test [9], in test [11], in test [12], in test [13], in test [18] and in [14] was “inactive” in each case. For the same compound, the Potency entry in [15], in test [17] and in [19] was “inactive” throughout. Moreover, the result in test [6] and in test [16] was inactive.

As for `O=C(c1ccco1)N1CCNCC1`, the Potency entry in test [1], in [2], in test [3], in [4], in [5] and in [7] was “inactive” throughout. In addition, the Potency entry in test [8], in test [9], in [10], in test [11], in test [12] and in test [13] was “inactive” each time. In addition, the Potency result in [18], in [14], in test [15], in [17] and in test [19] was “inactive” in each case. Further, the compound was called inactive in test [6] and in test [16].

In the case of `Cc1cc(SC2=C(O)C[C@@](CCc3ccc(N)cc3)(C(C)C)OC2=O)c(C(C)(C)C)cc1CO`, the values for the Potency in test [1] and in test [10] were 11 µM (active) and 19.5 µM (active), respectively. In addition, the Potency result in test [2], in test [3], in test [4], in [5], in [7] and in test [8] was “inactive” in each case. In addition, the Potency entry in test [9], in [11], in [12], in test [13], in [18] and in test [15] was “inactive” throughout. For the same compound, the Potency entry in [17] and in test [19] was “inactive” in each case. Further, the compound was called inactive in test [6] and in [16].

As to `CC(CC(C#N)(c1ccccc1)C(C)C)N(C)C` (stereo not drawn), the Potency entry in test [1], in [2], in test [3], in test [4], in test [5] and in test [7] was “inactive” in each case. In addition, the Potency result in [8], in [9], in test [10], in [11], in [12] and in [13] was “inactive” each time. The Potency result in [18], in [14], in test [15] and in [17] was “inactive” each time. Moreover, the compound was called inactive in test [6] and in [16].

For the compound `C(/C=C/C=C/Nc1ccccc1)=Nc1ccccc1`, the Potency result in test [1], in test [2], in test [3], in [4], in [5] and in test [7] was “inactive” throughout. The Potency result in test [8], in test [9], in test [10], in test [11], in test [12] and in [13] was “inactive” throughout. Besides, the Potency entry in test [14] and in [15] was “inactive” in each case. The result in [6] and in test [16] was inactive.

Take `O=C(OC1C[C@H]2CC[C@@H](C1)[N+]21CCCC1)C(O)(c1ccccc1)c1ccccc1` (stereo partly drawn): the Potency result in [1], in test [2], in [3], in [4], in test [5] and in [7] was “inactive” each time. For the same compound, the Potency entry in test [8], in [9], in test [10], in test [11], in test [12] and in test [13] was “inactive” throughout. Moreover, the Potency result in test [18], in [20], in [15], in [17] and in test [19] was “inactive” each time. Also, the call in [6] and in test [16] was inactive.
